# Reference: PubChem BioAssay
# The source made the active and inactive calls. Cut-off read from the data, not from the text of the source, unless noted: active = inhibition above about 80%; inactive = the rest.
# Experiments:
# [1] = growth inhibition, single agent or in combination, cell-based, chromothripsis tumors, cisplatin or BGB combos (AID 1671449); conditions: LFS_MB_P medulloblastoma cells;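 note: cells exposed for 96 hours; 0% = vehicle DMSO and 100% = killing by high DMSO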
# [2] = growth inhibition, single agent and combos, cell-based, chromothripsis tumors, cisplatin or BGB combos (AID 1671450); conditions: HDN33 neuroblastoma cells, stronger effect = higher value;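 note: cells exposed to compound for four days; 0% = vehicle DMSO and 100% = cell killing by high DMSO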
# [3] = growth inhibition, single agents and combos, ICB984, cell-based, cisplatin or BGB combos, synergistic combos for chromothripsis tumors (AID 1671451; call rule not given here;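 note: cells exposed for 96 hours before readout; 0% = vehicle DMSO and 100% = killing by high DMSO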); conditions: ICB984 medulloblastoma cells, drug combinations, stronger effect = higher value
# [4] = growth inhibition, single agents and combos, LFS_MB_1R, cell-based, cisplatin or BGB combos, synergistic combos for chromothripsis tumors (AID 1671452); conditions: LFS_MB_1R medulloblastoma cells, stronger effect = higher value;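 note: cells exposed for 96 hours before readout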
# [5] = growth inhibition, single agents and combos, HTB85, cell-based, BGB or cisplatin IC20 combos, synergistic combos for chromothripsis tumors (AID 1671453); conditions: HTB85 osteosarcoma cells, drug combinations, stronger effect = higher value;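 note: cells exposed for 96 hours before readout; 0% = vehicle DMSO and 100% = high DMSO killing control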
# [6] = growth inhibition, single agents and combos, CRL2098, cell-based, BGB or cisplatin IC20 combos, synergistic combos for chromothripsis tumors (AID 1671454); conditions: CRL2098 osteosarcoma cells, drug combinations, stronger effect = higher value;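 note: cells exposed for 96 h before readout; 0% = vehicle DMSO and 100% = killing by high DMSO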
# [7] = growth inhibition, single agents and combos, HD-MB03, cell-based, BGB or cisplatin IC20 combos, synergistic combos for chromothripsis tumors (AID 1671455; in the data active = inhibition above about 83%;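 note: 0% = vehicle DMSO and 100% = high DMSO as cytotoxic control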); conditions: HD-MB03 medulloblastoma cells, stronger effect = higher value
# [8] = growth inhibition, single agents and combos, UWB1.289, cell-based, BGB or cisplatin combos, synergistic combos for chromothripsis tumors (AID 1671456); conditions: UWB1.289 ovarian carcinoma cells, stronger effect = higher value;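 note: cells exposed to compound for four days; 0% = vehicle DMSO and 100% = killing by high DMSO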
# [9] = growth inhibition, single agents and combos, LFS_MB_2R, cell-based, cisplatin combos, synergistic combos for chromothripsis tumors (AID 1671457); conditions: LFS_MB_2R medulloblastoma cells, stronger effect = higher value;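 note: cells exposed to compound for four days before readout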
# [10] = growth inhibition, MDA-MB-436, cell-based, BGB or cisplatin combos, synergistic combos for chromothripsis tumors (AID 1671458; call rule not given here;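 note: cells exposed for 96 hours; 0% = vehicle DMSO and 100% = killing by high DMSO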); conditions: MDA-MB-436 breast carcinoma growth inhibition, drug combinations, stronger effect = higher value
# [11] = UWB1.289_BRCA1 ovarian cancer growth, cell-based, BGB or cisplatin combinations (AID 1671459); conditions: UWB1.289 BRCA1 ovarian carcinoma, drug combinations, stronger effect = higher value
# [12] = drug combination toxicity in non-malignant astrocytes – cell-based, BGB or cisplatin IC20 combos, cytotoxicity control for chromothriptic childhood tumor combination screen (AID 1671460); conditions: Human astrocytes, viability inhibition, drug combinations, at 0.5 µM, stronger effect = higher value;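 note: cells exposed to compounds for 96 hours before viability readout; 0% = vehicle and 100% = killing control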
# [13] = BT084 cell growth, single and combined drugs, ICGC_MB145, cisplatin and BGB IC40 combos (AID 1671461); conditions: BT084 medulloblastoma cells, drug combinations, stronger effect = higher value;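 note: cells exposed to drugs for 96 hours; 0% = vehicle DMSO and 100% = high DMSO full killing control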
# [14] = RCMB18 cell growth, single agent and combined, cisplatin and BGB IC40 combos (AID 1671462); conditions: RCMB18 medulloblastoma cells, stronger effect = higher value;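 note: cells exposed to compound for four days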
# [15] = CRL1545 cell growth, single agent and combined, cisplatin and BGB IC20 combos (AID 1671464); conditions: CRL1545 osteosarcoma cells, stronger effect = higher value;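 note: cells exposed to compound for 96 hours before readout; 0% = vehicle DMSO and 100% = high DMSO killing control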
# [16] = at 0.5 µM, stronger effect = higher value
# [17] = measured here: combination with BGB IC20, at 0.005 µM
# [18] = measured here: combination with BGB IC40, at 0.005 µM
# [19] = measured here: combination with BGB IC40, at 0.05 µM
# [20] = measured here: combination with cisplatin, at 0.5 µM, stronger effect = higher value
# [21] = measured here: combination with cisplatin, at 5 µM, stronger effect = higher value
# [22] = measured here: with BGB IC20 combination, at 0.5 µM
# [23] = measured here: with cisplatin IC20 combination, at 0.5 µM
# [24] = measured here: 5 uM single agent, at 5 µM
# [25] = measured here: combination with cisplatin, at 0.5 µM
# [26] = measured here: combination with cisplatin, at 5 µM
# [27] = measured here: with BGB IC20, at 0.5 µM
# [28] = measured here: with BGB IC20, at 5 µM
# [29] = measured here: with cisplatin IC20, at 0.5 µM
# [30] = measured here: with cisplatin IC20, at 5 µM
# [31] = measured here: combination with BGB at IC20, at 0.5 µM
# [32] = measured here: combination with cisplatin at IC20, at 0.5 µM
# [33] = measured here: combo with BGB at IC20, at 0.5 µM
# [34] = measured here: combo with cisplatin at IC20, at 0.5 µM
# [35] = measured here: inhibition with BGB combination, at 0.05 µM
# [36] = measured here: inhibition with cisplatin combination, at 0.05 µM
# [37] = measured here: BGB combination, at 0.5 µM
# [38] = measured here: BGB combination, at 5 µM
# [39] = measured here: cisplatin combination, at 0.5 µM
# [40] = measured here: cisplatin combination, at 5 µM
# [41] = BGB combination, concentration series, at 5 µM
# [42] = cisplatin combination, concentration series, at 5 µM
# [43] = measured here: combo with BGB IC20
# [44] = measured here: combo with cisplatin IC20
# [45] = cisplatin combination, at 0.5 µM
# [46] = measured here: BGB IC40 combination 0.05 uM, at 0.05 µM
# [47] = measured here: BGB IC40 combination, at 0.05 µM
compound,measurement,setting,value
CC(=O)C1(O)Cc2c(O)c3c(c(O)c2C(OC2CC(N)C(O)C(C)O2)C1)C(=O)c1ccccc1C3=O (stereo unspecified),inhibition,[1]; [16],-11.2% (inactive)
same,inhibition,[1]; [17],-29.5%
same,inhibition,[1]; [18],-38.8%
same,inhibition,[1]; [19],-19.5%
same,inhibition,[1]; [20],-31.3%
same,inhibition,[1]; [21],125%
same,inhibition,"[2]; BGB combo, at 5 µM",99.7%
same,inhibition,[2]; at 0.5 µM,98.4% (active)
same,inhibition,"[2]; cisplatin combo, at 5 µM",99.9%
same,inhibition,[2]; [22],97.4%
same,inhibition,[2]; [23],98.5%
same,inhibition,"[2]; single agent, at 5 µM",99.9%
same,inhibition,"[3]; BGB IC20 combo, at 0.005 µM",97.5%
same,inhibition,"[3]; BGB IC40 combo, at 0.005 µM",95.4%
same,inhibition,"[3]; BGB IC40 combo, at 0.05 µM",100%
same,inhibition,[3]; at 0.5 µM,-42.9% (inactive)
same,inhibition,"[3]; cisplatin combo, at 0.05 µM",100%
same,inhibition,"[3]; cisplatin combo, at 0.5 µM",-43%
same,inhibition,"[3]; cisplatin combo, at 5 µM",-1.78%
same,inhibition,[3]; [24],-14.9%
same,inhibition,[4]; at 0.5 µM,102% (active)
same,inhibition,[4]; [19],73.8%
same,inhibition,[4]; [25],103%
same,inhibition,[4]; [26],106%
same,inhibition,[5]; at 0.5 µM,99.6% (active)
same,inhibition,[5]; [27],99.4%
same,inhibition,[5]; [28],99.7%
same,inhibition,[5]; [29],99.8%
same,inhibition,[5]; [30],99.8%
same,inhibition,"[5]; single agent, at 5 µM",99.9%
same,inhibition,[6]; at 0.5 µM,98.6% (active)
same,inhibition,[6]; [31],98%
same,inhibition,[6]; [32],98.6%
same,inhibition,[7]; at 0.5 µM,94.5% (active)
same,inhibition,[7]; [33],89.5%
same,inhibition,[7]; [34],99.8%
same,inhibition,[8]; at 0.5 µM,83.1% (active)
same,inhibition,[8]; [35],40.5%
same,inhibition,[8]; [36],51.2%
same,inhibition,[9]; at 0.5 µM,75.6% (inactive)
same,inhibition,[9]; [25],88%
same,inhibition,[9]; [26],102%
same,inhibition,[10]; at 0.5 µM,76.4% (inactive)
same,inhibition,[10]; [37],65.8%
same,inhibition,[10]; [38],72.7%
same,inhibition,[10]; [39],82.9%
same,inhibition,[10]; [40],92.7%
same,inhibition,[11]; [41],101%
same,inhibition,[11]; at 0.5 µM,89% (active)
same,inhibition,[11]; [42],97.8%
same,inhibition,[12],89.9% (active)
same,inhibition,[12]; [43],84%
same,inhibition,[12]; [44],91.6%
same,inhibition,[13]; at 0.5 µM,13.8% (inactive)
same,inhibition,[13]; [45],-40.7%
same,inhibition,"[13]; cisplatin combination, at 5 µM",77.4%
same,inhibition,[13]; [46],-4.42%
same,inhibition,"[13]; single agent, at 5 µM",81.6%
same,inhibition,[14]; at 0.5 µM,75.2% (inactive)
same,inhibition,"[14]; cisplatin combo, at 5 µM",89.9%
same,inhibition,[14]; [47],34.7%
same,inhibition,[14]; [25],76.4%
same,inhibition,"[14]; single agent, at 5 µM",94.4%
same,inhibition,[15]; at 0.5 µM,99.1% (active)
same,inhibition,[15]; [22],98.7%
same,inhibition,[15]; [23],99.3%
same,inhibition,"[15]; single agent, at 0.05 µM",99.4%
same,inhibition,"[15]; single agent, at 5 µM",99.9%
O=C(CCCCCCC(=O)Nc1ccc(I)cc1)NO,inhibition,[1]; [16],14.6% (inactive)
same,inhibition,[1]; [17],-13.9%
same,inhibition,[1]; [18],-26.4%
same,inhibition,[1]; [19],-4.26%
same,inhibition,[1]; [20],55%
same,inhibition,[1]; [21],112%
same,inhibition,"[2]; BGB combo, at 5 µM",92.7%
same,inhibition,[2]; at 0.5 µM,2.25% (inactive)
same,inhibition,"[2]; cisplatin combo, at 5 µM",96.8%
same,inhibition,[2]; [22],2.67%
same,inhibition,[2]; [23],4.68%
same,inhibition,"[2]; single agent, at 5 µM",96.1%
same,inhibition,"[3]; BGB IC20 combo, at 0.005 µM",-14%
same,inhibition,"[3]; BGB IC40 combo, at 0.005 µM",-21.6%
same,inhibition,"[3]; BGB IC40 combo, at 0.05 µM",79.6%
same,inhibition,[3]; at 0.5 µM,-43% (inactive)
same,inhibition,"[3]; cisplatin combo, at 0.05 µM",78.8%
same,inhibition,"[3]; cisplatin combo, at 0.5 µM",-63.2%
same,inhibition,"[3]; cisplatin combo, at 5 µM",-38.3%
same,inhibition,[3]; [24],-6.51%
same,inhibition,[4]; at 0.5 µM,4.61% (inactive)
same,inhibition,[4]; [19],-30%
same,inhibition,[4]; [25],7%
same,inhibition,[4]; [26],97.8%
same,inhibition,[5]; at 0.5 µM,-14.1% (inactive)
same,inhibition,[5]; [27],-30.7%
same,inhibition,[5]; [28],58%
same,inhibition,[5]; [29],-7.38%
same,inhibition,[5]; [30],98.3%
same,inhibition,"[5]; single agent, at 5 µM",68.5%
same,inhibition,[6]; at 0.5 µM,-40.1% (inactive)
same,inhibition,[6]; [31],-46.1%
same,inhibition,[6]; [32],-23.5%
same,inhibition,[7]; at 0.5 µM,12.8% (inactive)
same,inhibition,[7]; [33],5.06%
same,inhibition,[7]; [34],20.3%
same,inhibition,[8]; at 0.5 µM,14.7% (inactive)
same,inhibition,[8]; [35],-32%
same,inhibition,[8]; [36],-13.2%
same,inhibition,[9]; at 0.5 µM,-12.8% (inactive)
same,inhibition,[9]; [25],3.62%
same,inhibition,[9]; [26],99%
same,inhibition,[10]; at 0.5 µM,-16.9% (inactive)
same,inhibition,[10]; [37],-27.7%
same,inhibition,[10]; [38],49.2%
same,inhibition,[10]; [39],-20.6%
same,inhibition,[10]; [40],53.6%
same,inhibition,[11]; [41],84.7%
same,inhibition,[11]; at 0.5 µM,7.03% (inactive)
same,inhibition,[11]; [42],105%
same,inhibition,[12],29.2% (inactive)
same,inhibition,[12]; [43],30.5%
same,inhibition,[12]; [44],21.3%
same,inhibition,[13]; at 0.5 µM,12.2% (inactive)
same,inhibition,[13]; [45],29.6%
same,inhibition,"[13]; cisplatin combination, at 5 µM",105%
same,inhibition,[13]; [46],-26.1%
same,inhibition,"[13]; single agent, at 5 µM",103%
same,inhibition,[14]; at 0.5 µM,20.3% (inactive)
same,inhibition,"[14]; cisplatin combo, at 5 µM",94.9%
same,inhibition,[14]; [47],-10.7%
same,inhibition,[14]; [25],54.3%
same,inhibition,"[14]; single agent, at 5 µM",85.9%
same,inhibition,[15]; at 0.5 µM,46.9% (inactive)
same,inhibition,[15]; [22],39.3%
same,inhibition,[15]; [23],50.7%
same,inhibition,"[15]; single agent, at 0.05 µM",-7.66%
same,inhibition,"[15]; single agent, at 5 µM",95.3%
